± gives the standard deviation of the averaged measurements. Whole data set: some 25,000 sequences, median “ln(normalized median fluorescence intensity)” near 8.6, cut for the highest 2% near 10. The sample as a whole holds a higher share of the highest values than the screen did.
tested on: PfAP2-EXP AP2 domain (GST-tagged); test: gcPBM binding intensity (ln(normalized median fluorescence intensity)); higher = stronger DNA binding
Summary of the method: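 Each value is the highest Masliner-normalised natural-log median intensity across replicate spots of either orientation of a probe. The probes were primer-extended double-stranded 36-bp intergenic genomic sequences on an Agilent 4 × 180k array, alongside negative controls, exposed for 1 h to GST-tagged P. falciparum DNA-binding domains expressed in E. coli. Bound protein was picked up with Alexa488 anti-GST antibody and scanned at 488 nm.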

Sequence | gcPBM binding intensity (ln)
CTTGAAAGATTTTATTGTACTCATAAGATACATTTC [XGTACX_site3178] | 8.31 ± 0.36
TTTTAAAATATATTTGTATATATATATATATATATA [XGTACX_negctrl_site536] | 10.4 ± 0.35
AAATATATATATATATGTACACACACACATATAAAT [XGTACX_site847] | 8.5 ± 0.3
ATACATACATACATACGTACATATGTATATATATAT [XGTACX_site8498] | 9.7 ± 0.19
CATAAAATATAAAACACACACACATATATATATATA [CACACA_site223] | 10.2 ± 0.44
AATAAAAAATATAACACAAATATGTATATATATATA [TGCATGCA_negctrl_site245] | 9.81 ± 0.34
ATTACATGATATATCACACACACATATAGATATATA [CACACA_site7352] | 8.65 ± 0.44
TATTCATGCATATACACACACATATATTTATATTTT [CACACA_site7786] | 8.77 ± 0.35
TTTTTTTTTGGGGGTGCATGCAAGACATATATTTAA [TGCATGCA_site228] | 10.43 ± 0.028
TTTATATTCTTAAGTGTGCACTATATATATATATAT [GTGCAC_site9719] | 10.38 ± 0.049
TTTATTTAAAAAATAAAAAAAAAAAAAAAAAAAAAA [CACACA_negctrl_site1670] | 7.82 ± 0.38
CTGAAGAAACTACAACGTACAAAATATGTATATATT [XGTACX_site3779] | 8.55 ± 0.4
AATACATACGGACACACACACACATATATATATATA [CACACA_site5884] | 10.3 ± 0.17
ATATTATCATTTTTTTTAATGGAAAAAAAAAAAAAA [CACACA_negctrl_site1298] | 8.2 ± 0.61
GATCTTTAAATTTATTGTACATAAATGTATATGTTA [XGTACX_site1107] | 8.59 ± 0.45
AATATAATATAATGCACACATAAAAAAAAAAAAATC [CACACA_site1303] | 8.7 ± 0.32
CGTATGCAAGGAACCACACACACACCCATAAATGTA [CACACA_site749] | 8.51 ± 0.45
ATTTAAAAAAAAAAAAAAAAAAAAAAAAAAAGAAAA [CACACA_negctrl_site722] | 8.01 ± 0.43
ATATATTTTTTAAATTTAAAAATTATAAAATTTATA [TGCATGCA_negctrl_site36] | 8.16 ± 0.45
TATTATTATTATTATTTTAAAAGAAATAAAAATATG [XGTACX_negctrl_site119] | 8.1 ± 0.39
TATATATAAAGGTGTACACATATATATATATCTGTA [CACACA_site5311] | 8.45 ± 0.17
AAAAAGGTTATTGGTACACACATATGTATATATATA [CACACA_site552] | 9.3 ± 0.057
TATATATCGCATAAAACACACAAAAAAAAAATTAAA [CACACA_site7767] | 8.35 ± 0.59
TATTTTTATTTTTAAACCATATATATATATATATAT [CACACA_negctrl_site1560] | 10.3 ± 0.23

Sequence | gcPBM binding intensity (ln)
ATATATATATATATATGTACATAATTAATAATTAGA [XGTACX_site5672] | 10.3 ± 0.25
TTTTTTTAATTAGTTTGTACATATTGTTATAATATA [XGTACX_site6294] | 8.56 ± 0.4
TAAAAAATTATATTCACACACATACACATATATATA [CACACA_site545] | 8.54 ± 0.43
TATATTTATAGGTACACACACACATATAAATAAATA [CACACA_site6345] | 8.65 ± 0.37
ATTTTGTTTTTTTTTGCACACCATAAGGAGTGTAGG [CACACA_site1414] | 8.84 ± 0.41
TATCTGTAAATGGACACACACATATATATATATATA [CACACA_site5926] | 10.2 ± 0.2
TATTAATTTTTATTATGTACATAAATAATTTATATT [XGTACX_site5456] | 8.39 ± 0.28
TATATATATATATGGGGTACAAATGGTCAGTATTAT [XGTACX_site1223] | 10.2 ± 0.21
TATAATTATTTTTTCACACATATGTATTTATATATA [CACACA_site4205] | 8.88 ± 0.43
TAATTTTTTTTAATAACACACATATAAATATAAATA [CACACA_site6521] | 8.17 ± 0.45
TATACACATATATAAACACACAAAAAAAAAAAAAAA [CACACA_site7041] | 8.19 ± 0.63
ACATATAATATATATATATATATATATATATATAAT [GTGCAC_negctrl_site648] | 8.66 ± 0.18
TAATCAATTCAATATTGTACGATATTTACCTTTAAA [XGTACX_site4678] | 8.89 ± 0.42
AAAATTAATAAATAAACACACATATTTATATTTATA [CACACA_site7266] | 8.03 ± 0.41
TTTATTTTGTAGTGTACACATATATATATATATATA [CACACA_site5843] | 10.3 ± 0.36
CATATAAATAAATATACATGCATACATACATATATA [TGCATGCA_site713] | 8.51 ± 0.23
GTAAATATATAAACATGTACATATATAAATATATAA [XGTACX_site7262] | 8.51 ± 0.33
GCTTCTTAGTATACTTTATAAAATATATATTAAATA [XGTACX_negctrl_site57] | 8.75 ± 0.47
TTATATAAAACATTAACACACAAAGAAAAAAAATTA [CACACA_site1793] | 8.57 ± 0.47
AACGCACATATATTTATGTATATATATATATATATA [GTGCAC_negctrl_site478] | 10.2 ± 0.31
TAATATACATATATATGTACATATATATATATATAT [XGTACX_site2684] | 9.93 ± 0.35
AAAACTATATTAATGTGTACACATCAAAATATTAAT [XGTACX_site6767] | 8.65 ± 0.13
GTACAAATGTTGTGTATATATACACACATACATATA [XGTACX_negctrl_site276] | 8.69 ± 0.33
TATATAGTAATTTATTCACACAATTGGCACACCTCA [CACACA_site4679] | 8.71 ± 0.35

Sequence | gcPBM binding intensity (ln)
ATATATATATATTTATGTACATATATTTTTTTTTTT [XGTACX_site8558] | 9.73 ± 0.28
TAATAATAGTAAATATGTACATATATATATATATAG [XGTACX_site4602] | 8.73 ± 0.3
ATATATATATATATATGTACATAAATATAAATTTAA [XGTACX_site8715] | 10.2 ± 0.24
CCCCCCGTGTTATATACACACATAATCAAATAAAAT [CACACA_site4111] | 10.9 ± 0.078
ACATATTTTATTTTTTGTACACATATATTATTTTTT [XGTACX_site6528] | 8.99 ± 0.42
AAAAAATTAAAAATCACACATAAATATATATAAAAA [CACACA_site4192] | 8.45 ± 0.4
GCGTTATTAAATAATTCACACACATATATATATATA [CACACA_site8711] | 10 ± 0.38
AATATGATATATATATGTACATATATATAATATAAT [XGTACX_site3072] | 8.52 ± 0.41
TATATATATATATATGTACACACATCAATCATATTA [CACACA_site8594] | 10.1 ± 0.36
AAAATAATAATAGGCACACATATATATATATATATA [CACACA_site2058] | 10.1 ± 0.33
TTTTAATTTAAAAATTAATTTATATATATATATATA [TGCATGCA_negctrl_site447] | 10.3 ± 1
AAAAATAAAAAAAGCACACACATATAAATAAATATA [CACACA_site6968] | 8.69 ± 0.6
ATATATATATATATATGTACTAATTAATATTTCGAG [XGTACX_site580] | 10.2 ± 0.47
TCTTTATTATTCGCCACACACATATATATATATATA [CACACA_site3077] | 10.2 ± 0.43
TATTTTTCCATTGGGGGTACATGTGTTATATTTATT [XGTACX_site5914] | 10.4 ± 0.76
TAATTTTTTAAACACACACACATATATATATATATA [CACACA_site4230] | 10.2 ± 0.3
ATAATGTAGAACTAGAGTACATAAAAAAATAAACAT [XGTACX_site5205] | 9.06 ± 0.47
TATAATAAATCGAACTGTACATATATATATATATAT [XGTACX_site7097] | 10.2 ± 0.33
ATATATATATATATAACACACGTGTATTTATCTGTA [CACACA_site5922] | 9.99 ± 0.34
CATATTTTTTCTTAAACACACACATATATATATATA [CACACA_site8920] | 10.1 ± 0.41
TATAAACGTATAATATGTACACACACATATATACAA [XGTACX_site1686] | 8.43 ± 0.32
ATAATATTATTATAATGTACATATTTCGATATAAAT [XGTACX_site8808] | 8.61 ± 0.42
AAATTATTATGAAATGGAAAATGCATAAATTGTTTT [XGTACX_negctrl_site206] | 8.63 ± 0.48
TATATATTAAAAATAGTGCAAAATAATATATATATA [GTGCAC_site9716] | 9.845 ± 0.049

Sequence | gcPBM binding intensity (ln)
TTGTTTCTTAAATTATTTATTTTATATTAAAAAAAA [XGTACX_negctrl_site224] | 8.31 ± 0.46
AAAAAAAAATTAAAAACACACATATATATATATATA [CACACA_site1580] | 10.2 ± 0.39
AATTGGAAGAAAAAAAAGGAAGGAAAGTTATTACAT [GTGCAC_negctrl_site74] | 8.62 ± 0.41
TATATATATATATATTGTACATATTGTATATATTGT [XGTACX_site3212] | 9.98 ± 0.21
AAATGTATATATGTATGTACATATATATATATATAT [XGTACX_site5778] | 10 ± 0.35
TATAAGTTTATATATACACACATATATATATATATA [CACACA_site3274] | 10.2 ± 0.34
AGAATAATACAAAAATGTACATTAATAAAAAGATAG [XGTACX_site780] | 8.99 ± 0.42
TTTAATCATATGTTATATAATAAGCCCCCCCCCCAA [CACACA_negctrl_site486] | 11 ± 0.12
TATGATTTTTATATATGTACGTATGGTGTTTTACAA [XGTACX_site6100] | 8.8 ± 0.42
GTATTTTTAAATGACACACACATATATAAATATGTA [CACACA_site6880] | 8.38 ± 0.31
TGTTAATTAAAGGACTGTACACTAATAATTCTATAA [XGTACX_site5195] | 8.5 ± 0.34
TAATTGTACACATGCACACACAAATATTATAGATGT [CACACA_site6528] | 8.99 ± 0.37
AAATTAATAAGTCACACACACATATATAATATATAT [CACACA_site799] | 8.54 ± 0.36
TATATATATAAATACACACACACATATATATATATA [CACACA_site4585] | 10 ± 0.16
ATAATAAAAAAAATTAGTACATATATAAATATAAAT [XGTACX_site1937] | 8.3 ± 0.33
TTTTTTTTTTTTTTATGTACGAAAGAAAAGCACATA [XGTACX_site8261] | 8.57 ± 0.27
TAAAAGTTCACCTGTACACACATATAAATATGTACA [CACACA_site6901] | 8.47 ± 0.33
AAAAAAAAAAAAAAAAGTACAAAAAAAAAAAAAAAA [XGTACX_site4549] | 8.26 ± 0.057
AAAACATTGTTTATGTGTACATAATTATATTTACAA [XGTACX_site6926] | 8.45 ± 0.39
AAAAAAAAAAAATTCACACACATATAAAAAATTAAG [CACACA_site728] | 8.39 ± 0.45
AAATAAAAATTACAAGCATGCATTTTCCTATTTGCA [TGCATGCA_site861] | 8.56 ± 0.46

Source: the supplement of paper PMC11417369
